# Compound activity: PubChem, National Center for Advancing Translational Sciences (NCATS)
# This is a sample that favours compounds with a hit; in the whole collection about 7.5% have one here.
# HCV inhibitor – qHTS Assay for Inhibitors of Hepatitis C Virus (HCV); Huh7.5.1 HCVcc-Cre infection, luciferase reporter, 44 h; 340,000 compounds, 3.4% hits; AID 651820, 2012; Potency, µM (highest dose often 41.8 µM), actives largely listed as inhibitors
#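 Luciferase read-out (15 sec integration) after a 15 min room-temperature substrate step quantifies HCVcc-Cre infection. Cells, 1,000 per well, had compound added 4 h post-plating, then virus at ~0.5 moi, and were cultured 44 h.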
# VACV Venus inh – qHTS for Stage-Specific Inhibitors of Vaccinia Orthopoxvirus: Venus Reporter Primary qHTS. Potency, µM (titrated, usually from 36.5 µM), usual class: inhibitors. Vaccinia virus Venus reporter expression, fluorescence. 330,000 compounds, 0.46% hits; calls by dose curve; tested in A549 cells; note: nearly all actives have a fitted effect of over 30% in size
# FMDV antiviral – High Throughput Screening for Foot and Mouth Disease Virus Antivirals; FMDV antiviral cell-based qHTS; Potency, µM (highest dose often 57.9 µM), hits mostly inhibitors; 410,000 compounds, 1.2% hits; AID 1159524, 2015; calls by dose curve; tested in HEK293T cells; note: read-out not given here; nearly all actives have a fitted effect of over 45% in size
# VACV mCherry inh – qHTS for Stage-Specific Inhibitors of Vaccinia Orthopoxvirus: mCherry Reporter Primary qHTS; Vaccinia virus mCherry reporter infection, fluorescence; Potency, µM (highest dose often 36.5 µM), most hits filed as inhibitors; 310,000 compounds, 0.63% hits; AID 720579, 2013; calls by dose curve; tested in A549 cells; note: nearly all actives have a fitted effect of over 35% in size
# Giardia FBPA inh-1 – qHTS Assay for Inhibitors of Fructose-1,6-bisphosphate Aldolase from Giardia Lamblia. A8B2U2. purified Giardia FBPA. Potency, µM (highest dose often 59.6 µM), hits mostly inhibitors. 290,000 compounds, 0.71% hits; note: nearly all actives have a fitted effect of over 55% in size
# Target sequence (A8B2U2 whole entry, looked up): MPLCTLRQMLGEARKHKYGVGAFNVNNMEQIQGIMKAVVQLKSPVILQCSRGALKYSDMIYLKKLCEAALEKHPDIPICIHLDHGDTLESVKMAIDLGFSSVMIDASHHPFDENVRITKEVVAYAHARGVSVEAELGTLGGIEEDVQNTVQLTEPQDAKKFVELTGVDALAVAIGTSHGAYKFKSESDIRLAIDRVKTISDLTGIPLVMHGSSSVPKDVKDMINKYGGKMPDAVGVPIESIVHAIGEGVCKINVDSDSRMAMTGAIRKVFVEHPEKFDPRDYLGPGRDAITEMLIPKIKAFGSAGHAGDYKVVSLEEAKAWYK
#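 40 nM FBPA preincubated 10 min at RT with compound (up to 57.5 uM final), then substrate plus GAPDH/TPI/NAD/arsenate coupling and diaphorase/resazurin added. Fluorescence read after 20 min at RT, 525/598 nm.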
# HCMV antiviral – qHTS Assay for inhibitors of the human cytomegalovirus (HCMV) | 410,000 compounds, 4.5% hits | activity change, negative = inhibition, % at 57.5 µM | HFF cells, HCMV-luciferase reporter, 72 h; stronger effect = lower value | AID 1259415, 2018; in the data active = activity change below about -60%; inconclusive = no clear call, values can overlap the other calls; inactive = above about -39%
#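 Two compound doses tested in HFFs infected with HCMV-luciferase, MOI 1 PFU/cell, 72 h at 37C. Lysate luminescence read with OneGlo; data normalized against buffer-only and 10uM Salinomycin inhibitor controls.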
# Giardia growth – qHTS Assay for Inhibitors of Fructose-1,6-bisphosphate Aldolase from Giardia Lamblia: Giardia lamblia growth inhibition. Giardia lamblia trophozoite growth inhibition. Potency, µM (doses to about 57.5 µM), hits mostly inhibitors. 1,500 compounds, 5% hits. shares compounds with Giardia FBPA inh-1;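 note: trophozoites exposed to compound for 48 h at 37 °C; nearly all actives have a fitted effect of over 70% in size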
# Mammal cell tox – qHTS Assay for Inhibitors of Fructose-1,6-bisphosphate Aldolase from Giardia Lamblia: Mammalian cellular toxicity. 1,500 compounds, 4% hits. Potency, µM (series often up to 57.5 µM), usual class: inhibitors. mammalian cell viability counter-screen, qHTS. shares compounds with Giardia FBPA inh-1. AID 2786, 2010;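 note: Chinese hamster ovary cells used as mammalian cytotoxicity surrogate; viability measured as cellular ATP by luminescence; compound exposure lasted 48 h before reading; nearly all actives have a fitted effect of over 60% in size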
# Giardia FBPA inh-2 – qHTS Assay for Inhibitors of Fructose-1,6-bisphosphate Aldolase from Giardia Lamblia: Primary screen confirmation; shares compounds with Giardia FBPA inh-1; purified Giardia aldolase enzyme activity, qHTS; Potency, µM (series often up to 57.5 µM), usual class: inhibitors; 1,500 compounds, 5% hits; AID 2787, 2010; note: nearly all actives have a fitted effect of over 45% in size
# Rabbit FBPA inh – qHTS Assay for Inhibitors of Fructose-1,6-bisphosphate Aldolase from Giardia Lamblia: Rabbit FBPA Selectivity. shares compounds with Giardia FBPA inh-1. Rabbit muscle FBPA enzyme inhibition, selectivity counter-screen. Potency, µM (series often up to 57.5 µM), most hits filed as inhibitors. 1,500 compounds, 4% hits. AID 2794, 2010; note: nearly all actives have a fitted effect of over 60% in size
# GAPDH coupling – qHTS Assay for Inhibitors of Fructose-1,6-bisphosphate Aldolase from Giardia Lamblia: Coupling assay counterscreen confirmation; shares compounds with Giardia FBPA inh-1; GAPDH coupling enzyme counterscreen, biochemical, qHTS; Potency, µM (highest dose often 57.5 µM), most hits filed as inhibitors; 1,500 compounds, 6% hits; AID 2795, 2010; note: nearly all actives have a fitted effect of over 55% in size
# Hits are given with their value; 0 = inactive; ? = inconclusive; - = not tested or not shown; [ ] = remark or other dose. Unless noted, calls come from the whole dose curve; as a rule, active = well fitted curve in the direction sought with a large enough effect; inconclusive = small, poorly fitted or top-dose-only effect, or another doubt; inactive = no such curve, though single readings can be large; an effect the other way counts as inactive or inconclusive.
SMILES,HCV inhibitor,VACV Venus inh,FMDV antiviral,VACV mCherry inh,Giardia FBPA inh-1,HCMV antiviral,Giardia growth,Mammal cell tox,Giardia FBPA inh-2,Rabbit FBPA inh,GAPDH coupling
Cc1ccccc1NC(=O)CN1CCN(C)CC1,0,0,0,0,25µM,0,0,0,0,0,0
CN(Cc1ccco1)S(=O)(=O)c1nnc(NC(=O)c2ccc(F)cc2)s1,0,-,0,-,20µM,0,0[10.4 µM],0,?,32µM,20µM
O=c1c2sccc2[nH]c(=S)n1-c1ccccc1,0,0,0,0,18µM,0,?,0,0,0,0
O=C(NC(=S)Nc1ccccc1[N+](=O)[O-])c1ccco1,0,0,0,0,16µM,0,35µM,0,0,0,0
COc1ccccc1Nc1nc(-c2cccs2)cs1,?,0,0,0,0,0,-,-,-,-,-
Cc1cccnc1NC(=S)Nc1ccc(F)cc1F,0,0,0,0,20µM,0,?,0,0,0,0
O=C(/C=C/c1cc(Br)ccc1F)OCC(=O)N1CCCC1,0,0,0,0,-,0,-,-,-,-,-
CCn1cc(C(=O)O)c(=O)c2cc(F)c(N3CCN(C(=S)NC(=O)c4ccccc4F)CC3)cc21,0,0,0,0,?,0,-,-,-,-,-
Cc1cc(C)cc(NC(=O)C2CCCN(c3nc(C)cc(C)n3)C2)c1 (centres undefined),-,0,0,0,0,0,-,-,-,-,-
CCOC(=O)c1c(-c2ccc(Cl)cc2)csc1NC(=O)CNCc1ccco1,?,-,0,-,16µM,0,0,0,0,0,0
CCN(CC)S(=O)(=O)c1cc(C(=O)Nc2cccnc2)ccc1Cl,?,-,?,-,0,0,-,-,-,-,-
CCn1c(SCC(=O)c2ccc(O)c(O)c2)nnc1-c1ccccc1OC,0,0,0,-,3.2µM,0,?,0,0,0,0
CC(=O)Nc1cccc(C(=O)NCc2ccc3c(c2)CCN3C(=O)c2ccc(F)cc2)c1,-,0,0,0,-,0,-,-,-,-,-
Cc1ccccc1-c1nc2ccccc2c(=O)n1/N=C/c1ccccc1[N+](=O)[O-],0,0,0,-,4.5µM,0,10µM,?,?,?,35µM
Cc1ccc(C(=S)N2CCN(Cc3ccccc3)CC2)s1,0,0,0,0,18µM,0,0,0,?,?,?
O=C(O)c1cnnc2ccccc12,0,0,0,0,-,0,-,-,-,-,-
COC(=O)c1c(-c2ccc(Br)cc2)csc1NC(=O)Cc1ccc(OC)c(OC)c1,?,0,?,-,0,?,-,-,-,-,-
CN1CC[C@]2(C)c3cc(O)ccc3N(C)[C@@H]12,-,-,-,-,1µM,-,0,0,2.2µM,3.2µM,3.2µM
COc1ccc(C(=O)n2cc(C(=O)c3cc(C)ccc3O)cn2)cc1,0,0,0,0,0,-67,-,-,-,-,-
C=CCNC(=S)Nc1ccccc1-c1nnc2n1CCCCC2,0,0,0,0,13µM,0,0[10.4 µM],0,0,0,0
COc1ccccc1-c1nc(C(=O)NCC2CCCO2)cc2c1[nH]c1ccccc12 (centres undefined),?,0,0,0,0,-,-,-,-,-,-
CN1C2CCC1/C(=C/c1cccn1C)C(=O)/C2=C\c1cccn1C,?,0,?,0,?,?,-,-,-,-,-
